Reference: PubChem BioAssay (NCATS)
Several values for one entry are separate records, joined by “and”; a condition that tells them apart may be missing. Identical values can stand only once. Records with an inconclusive call do not appear. Activity calls are given as the source filed them. Unless noted, calls come from the whole dose curve.

How the values were obtained:
[1] = target: Bile acid receptor (Homo sapiens) (UniProt Q96RI1); assay: qHTS assay for small molecule agonists of farnesoid X receptor signaling (AID 588527); settings: HEK293T FXR-UAS-bla, beta-lactamase ratio, 16 h; stronger effect = higher value;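 note: 0% = vehicle basal and 100% = reference agonist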
Method in brief: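 FXR-UAS-bla HEK293T, 10% dialyzed FBS; cpds up to 92 uM titration, 16 h 37 C; CCF4 dye 2 h RT; fluorescence. Normalized to chenodeoxycholic acid 100 uM (100%) and DMSO (0%); Hill fit gives EC50, efficacy.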

[2] = target: Glucocorticoid receptor (Homo sapiens) (UniProt P04150); assay: qHTS assay for small molecule agonists of glucocorticoid receptor signaling (AID 588532; active = well fitted curve in the direction sought with a large enough effect in the signal ratio, with a control signal flat; the % refers to the signal ratio;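 note: 100% = dexamethasone at 0.1 µM and 0% = DMSO only wells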); settings: HeLa MMTV-bla, beta-lactamase ratio, agonist, 18 h; stronger effect = higher value; percent of dexamethasone control, DMSO zero
Method in brief: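 HeLa GRE-bla reporter cells; 18 h compound exposure at 37 C; 2 h CCF4 loading at room temperature; fluorescence at 460 and 530 nm; EC50 by Hill equation.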

[3] = target: Peroxisome proliferator-activated receptor delta (Homo sapiens) (UniProt Q03181); assay: qHTS assay for small molecule agonists of peroxisome proliferator-activated receptor delta signaling (AID 588534); settings: HEK293T PPARdelta-UAS-bla, beta-lactamase ratio, 18 h; series mostly up to 76.7 µM;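 note: 0% = DMSO basal wells and 100% = positive control agonist at 10 µM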
Method in brief: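 Agonist-mode beta-lactamase reporter readout (CCF4 dye, 2 h at RT) after 18 h at 37 °C exposure to a titration; Hill-equation fitting gave EC50 and maximal response.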

[4] = target: Estrogen receptor (Homo sapiens) (UniProt P03372); assay: qHTS assay for small molecule agonists of estrogen receptor alpha signaling (AID 588514); settings: ER-alpha-UAS-bla HEK293, beta-lactamase ratio, 18 h; series mostly up to 76.8 µM; note: nearly all actives have a fitted effect of over 70% in size; note: potency is the fitted concentration of half-maximal effect;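 for activation: 0% = vehicle only and 100% = reference agonist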
Method in brief: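 EC50 and efficacy came from Hill fits of beta-lactamase reporter signal (CCF4 dye, 2 h at room temperature) scaled between DMSO and 20 nM 17-beta-estradiol. Agonist mode: HEK293 ER-alpha-UAS-bla cells in charcoal/dextran-stripped serum medium, 18 h compound exposure at 37 C.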

[5] = qHTS assay for small molecule antagonists of peroxisome proliferator-activated receptor delta signaling (AID 588535; active = well fitted inhibition curve with a large enough effect in the signal ratio, with a control signal flat, not every such curve was filed as active; the % refers to the signal ratio;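 for max response: cells co-treated with a PPAR-delta agonist as stimulator during compound exposure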); settings: HEK293T PPARd-UAS-bla, beta-lactamase FRET ratio, 18 h; 460 nm channel
Method in brief: (§1)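 Fluorescence from CCF4-loaded GeneBLAzer PPAR-delta-UAS-bla HEK293T cells (2 hrs RT loading) quantified reporter inhibition after an 18 hr, 37 C compound exposure across a titration.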

[6] = target: Peroxisome proliferator-activated receptor delta (Homo sapiens) (UniProt Q03181); assay: as above; settings: HEK293T PPARd-UAS-bla, beta-lactamase FRET ratio, 18 h; series mostly up to 76.7 µM
Method in brief: as §1

[7] = target: Androgen receptor (Homo sapiens) (UniProt P10275); assay: qHTS assay for small molecule agonists of androgen receptor signaling (AID 588515; active = well fitted curve in the direction sought with a large enough effect in the signal ratio, with a control signal flat; the % refers to the signal ratio; note: % is set by controls: 0 for no effect and ±100 for the full control effect); settings: AR-UAS-bla HEK293, beta-lactamase ratio, agonist 16 h; stronger effect = higher value
Method in brief: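 Stimulation of an AR-responsive β-lactamase reporter in GripTite HEK293 cells was measured after 16 h compound exposure at 37 °C, via CCF4 fluorescence after 2 h RT. EC50 from Hill fits, normalized to R1881 at 30 nM.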

[8] = target: Androgen receptor (Homo sapiens) (UniProt P10275); assay: qHTS assay for small molecule antagonists of androgen receptor signaling (AID 588516; active = well fitted curve in the direction sought with a large enough effect in the signal ratio, with a control signal flat, not every such curve was filed as active; the % refers to the signal ratio; note: % is set by controls: 0 for no effect and ±100 for the full control effect); settings: AR-UAS-bla HEK293, beta-lactamase ratio, antagonist mode, 16 h; series mostly up to 76.8 µM
Method in brief: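 Antagonist mode: inhibition of R1881-stimulated (10 nM final) bla reporter in GeneBLAzer AR HEK 293 cells, 16 h at 37C, compounds titrated. IC50 and efficacy from Hill-equation fits of 405/460–530 nm FRET ratios.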

[9] = target: Bile acid receptor (Homo sapiens) (UniProt Q96RI1); assay: qHTS assay for small molecule antagonists of farnesoid X receptor signaling (AID 588526); settings: HEK293T FXR-UAS-bla, beta-lactamase ratio, antagonist mode; series mostly up to 76.7 µM; note: potency is the fitted concentration of half-maximal effect
Method in brief: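 Antagonist mode: titrated compounds tested against chenodeoxycholic acid stimulation (normalized to 50 uM CDCA and DMSO) in GeneBLAzer HEK293T cells for 16 h. Beta-lactamase read by CCF4 fluorescence; IC50 from Hill fits.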

[10] = target: Glucocorticoid receptor (Homo sapiens) (UniProt P04150); assay: qHTS assay for small molecule antagonists of glucocorticoid receptor signaling (AID 588533; active = well fitted inhibition curve with a large enough effect in the signal ratio, with a control signal flat, not every such curve was filed as active; the % refers to the signal ratio;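 note: cells stimulated with 2 nM dexamethasone as agonist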; note: potency is the fitted concentration of half-maximal effect); settings: HeLa MMTV-bla, GRE beta-lactamase ratio, antagonist mode, 18 h; series mostly up to 76.8 µM
Method in brief: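 Antagonist-mode qHTS: compound titrations added to GRE-bla HeLa cells, then dexamethasone 2 nM final; 18 h, 37 C. CCF4 FRET fluorescence normalized to dexamethasone and DMSO; IC50 from Hill fit.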

Chain of Glucocorticoid receptor (Homo sapiens) (P04150 whole entry, looked up): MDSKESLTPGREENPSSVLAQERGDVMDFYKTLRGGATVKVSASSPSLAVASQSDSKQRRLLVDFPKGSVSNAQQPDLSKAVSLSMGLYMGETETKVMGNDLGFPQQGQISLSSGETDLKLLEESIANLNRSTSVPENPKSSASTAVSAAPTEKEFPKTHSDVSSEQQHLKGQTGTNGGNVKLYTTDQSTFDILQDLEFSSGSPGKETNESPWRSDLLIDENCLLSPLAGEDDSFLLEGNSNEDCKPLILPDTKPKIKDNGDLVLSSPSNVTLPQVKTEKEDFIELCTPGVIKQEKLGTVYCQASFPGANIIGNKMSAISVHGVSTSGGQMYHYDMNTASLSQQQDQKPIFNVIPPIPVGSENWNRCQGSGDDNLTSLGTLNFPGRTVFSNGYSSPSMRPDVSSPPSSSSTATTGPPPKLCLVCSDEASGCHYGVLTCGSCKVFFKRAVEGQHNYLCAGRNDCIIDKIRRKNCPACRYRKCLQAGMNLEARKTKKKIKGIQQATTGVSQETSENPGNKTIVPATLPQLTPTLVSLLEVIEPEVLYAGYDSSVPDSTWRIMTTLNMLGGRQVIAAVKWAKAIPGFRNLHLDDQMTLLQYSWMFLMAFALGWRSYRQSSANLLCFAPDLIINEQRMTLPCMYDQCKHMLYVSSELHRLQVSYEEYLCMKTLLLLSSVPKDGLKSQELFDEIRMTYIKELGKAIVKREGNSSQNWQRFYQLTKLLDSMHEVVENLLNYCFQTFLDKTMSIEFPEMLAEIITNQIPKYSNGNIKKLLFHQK
Chain of Estrogen receptor (Homo sapiens) (P03372 whole entry, looked up): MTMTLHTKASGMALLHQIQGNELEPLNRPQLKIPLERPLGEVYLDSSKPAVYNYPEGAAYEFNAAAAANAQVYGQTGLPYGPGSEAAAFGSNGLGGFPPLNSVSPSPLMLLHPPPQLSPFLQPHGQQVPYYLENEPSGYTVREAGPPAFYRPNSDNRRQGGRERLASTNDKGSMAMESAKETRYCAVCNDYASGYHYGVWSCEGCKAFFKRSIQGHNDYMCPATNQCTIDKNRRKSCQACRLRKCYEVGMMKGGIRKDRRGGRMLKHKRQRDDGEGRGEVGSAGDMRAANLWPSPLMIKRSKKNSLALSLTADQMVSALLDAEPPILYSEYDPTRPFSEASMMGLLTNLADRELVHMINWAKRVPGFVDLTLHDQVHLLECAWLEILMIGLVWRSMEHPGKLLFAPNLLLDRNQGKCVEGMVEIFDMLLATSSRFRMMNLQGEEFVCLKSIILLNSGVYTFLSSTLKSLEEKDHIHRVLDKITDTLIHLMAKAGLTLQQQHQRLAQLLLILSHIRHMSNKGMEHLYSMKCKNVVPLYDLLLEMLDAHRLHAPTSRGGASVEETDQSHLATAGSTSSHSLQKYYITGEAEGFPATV
Chain of Bile acid receptor (Homo sapiens) (Q96RI1 whole entry, looked up): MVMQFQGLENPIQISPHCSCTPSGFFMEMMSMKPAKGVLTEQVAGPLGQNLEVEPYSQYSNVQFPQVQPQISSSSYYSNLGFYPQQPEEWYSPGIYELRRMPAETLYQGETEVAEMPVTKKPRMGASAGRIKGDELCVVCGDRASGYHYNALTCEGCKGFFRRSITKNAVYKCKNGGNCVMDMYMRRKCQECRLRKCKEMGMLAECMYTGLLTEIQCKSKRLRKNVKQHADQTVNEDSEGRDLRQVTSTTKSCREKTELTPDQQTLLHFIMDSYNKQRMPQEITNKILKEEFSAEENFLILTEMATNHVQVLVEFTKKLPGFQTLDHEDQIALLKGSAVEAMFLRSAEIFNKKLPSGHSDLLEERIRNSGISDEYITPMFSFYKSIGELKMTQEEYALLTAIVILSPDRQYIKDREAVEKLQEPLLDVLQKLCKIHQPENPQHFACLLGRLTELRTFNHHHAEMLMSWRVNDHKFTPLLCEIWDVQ
Chain of Androgen receptor (Homo sapiens) (P10275 whole entry, looked up): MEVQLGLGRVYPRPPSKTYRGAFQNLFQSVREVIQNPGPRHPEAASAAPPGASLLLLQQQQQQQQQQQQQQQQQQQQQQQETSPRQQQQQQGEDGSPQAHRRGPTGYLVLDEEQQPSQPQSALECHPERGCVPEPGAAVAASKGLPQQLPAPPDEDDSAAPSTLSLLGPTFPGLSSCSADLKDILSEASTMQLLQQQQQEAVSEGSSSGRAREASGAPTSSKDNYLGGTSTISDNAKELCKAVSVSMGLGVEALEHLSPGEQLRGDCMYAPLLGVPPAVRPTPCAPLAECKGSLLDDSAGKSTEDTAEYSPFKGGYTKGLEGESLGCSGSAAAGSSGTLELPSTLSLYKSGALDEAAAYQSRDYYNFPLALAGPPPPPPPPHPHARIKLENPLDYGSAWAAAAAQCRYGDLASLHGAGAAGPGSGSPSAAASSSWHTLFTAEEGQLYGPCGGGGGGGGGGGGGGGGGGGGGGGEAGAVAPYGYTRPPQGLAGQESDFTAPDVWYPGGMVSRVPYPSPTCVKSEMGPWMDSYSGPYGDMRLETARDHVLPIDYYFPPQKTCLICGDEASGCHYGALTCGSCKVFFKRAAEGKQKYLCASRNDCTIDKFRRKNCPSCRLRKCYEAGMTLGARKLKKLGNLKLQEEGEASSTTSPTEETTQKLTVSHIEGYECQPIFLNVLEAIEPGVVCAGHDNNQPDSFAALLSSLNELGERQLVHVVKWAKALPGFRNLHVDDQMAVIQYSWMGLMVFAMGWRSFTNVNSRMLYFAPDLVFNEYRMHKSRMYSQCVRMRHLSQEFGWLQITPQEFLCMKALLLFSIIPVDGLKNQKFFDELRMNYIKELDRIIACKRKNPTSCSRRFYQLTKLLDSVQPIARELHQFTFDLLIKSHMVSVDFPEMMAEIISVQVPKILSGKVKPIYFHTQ
Chain of Peroxisome proliferator-activated receptor delta (Homo sapiens) (Q03181 whole entry, looked up): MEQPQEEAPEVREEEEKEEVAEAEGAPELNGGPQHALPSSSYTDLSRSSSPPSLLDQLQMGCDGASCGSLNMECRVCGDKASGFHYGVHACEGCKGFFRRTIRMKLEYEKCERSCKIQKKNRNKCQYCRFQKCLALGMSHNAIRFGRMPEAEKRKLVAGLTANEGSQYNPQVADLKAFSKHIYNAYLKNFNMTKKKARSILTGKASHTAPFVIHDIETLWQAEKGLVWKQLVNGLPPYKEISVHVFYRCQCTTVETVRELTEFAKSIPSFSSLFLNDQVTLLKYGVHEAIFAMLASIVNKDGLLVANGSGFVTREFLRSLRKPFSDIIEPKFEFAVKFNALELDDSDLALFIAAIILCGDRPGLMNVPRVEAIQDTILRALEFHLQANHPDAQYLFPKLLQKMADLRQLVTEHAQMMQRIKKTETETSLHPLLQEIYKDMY

SMILES: CC(C)OC(=O)C(C)(C)Oc1ccc(C(=O)c2ccc(Cl)cc2)cc1
- activation [1]: 2.77% (inactive)

SMILES: NC(=Nc1ccccc1)Nc1ccccc1
- activation [1]: -1.85% (inactive) and 0.0042% (inactive)
- activation [2]: -8.4% (inactive)
- outcome [3]: inactive

SMILES: Cc1cn([C@H]2C=C[C@@H](CO)O2)c(=O)[nH]c1=O
- activation [1]: -2.48% (inactive) and 1.31% (inactive) and -0.393% (inactive)
- outcome [3]: inactive

SMILES: CCCC(C)(COC(N)=O)COC(=O)NC(C)C (configuration not stated)
- Potency [4]: inactive

SMILES: Clc1ccc(COC(Cn2ccnc2)c2ccc(Cl)cc2Cl)cc1 (configuration not stated)
- Potency [4]: inactive
- activation [1]: 9.99% (inactive)
- activation [2]: 9.41% (inactive)
- outcome [3]: inactive

SMILES: Oc1ccccc1-c1ccccc1
- Potency [4]: inactive
- outcome [3]: inactive
- max response [5]: -47.4% and 9.69% and -13.4%
- outcome [6]: inactive

SMILES: CC(C)(C)CC(C)(C)c1ccc(O)cc1
- activation [7]: 2.26% (inactive)
- outcome [8]: inactive
- Potency [9]: inactive
- activation [1]: 3.19% (inactive)
- activation [2]: 4.7% (inactive)
- outcome [3]: inactive
- max response [5]: -1.27%
- outcome [6]: inactive

SMILES: C[C@H]1O[C@@H](O[C@H]2[C@@H](O)C[C@H](O[C@H]3[C@@H](O)C[C@H](O[C@H]4CC[C@@]5(C)[C@H](CC[C@@H]6[C@@H]5CC[C@]5(C)[C@@H](C7=CC(=O)OC7)CC[C@]65O)C4)O[C@@H]3C)O[C@@H]2C)C[C@H](O)[C@@H]1O
- activation [1]: -2.75% (inactive)
- activation [2]: -14.2% (inactive)
- Potency [10]: 355 nM (active)

SMILES: CCC1(c2ccccc2)C(=O)NCNC1=O
- activation [1]: -0.167% (inactive) and -0.256% (inactive)

SMILES: Cc1cc(SCc2sc(-c3ccc(C(F)(F)F)c(F)c3)nc2C)ccc1OCC(=O)O
- Potency [9]: inactive
- activation [1]: -2.28% (inactive)

SMILES: Oc1ccc(Cl)cc1Cc1ccccc1
- activation [7]: -12.3% (inactive)
- outcome [8]: inactive
- activation [2]: -0.163% (inactive) and -0.754% (inactive)
- Potency [10]: inactive
- outcome [3]: inactive
- max response [5]: 28.1% and 8.37%
- outcome [6]: inactive

SMILES: CCCCNC(=O)NS(=O)(=O)c1ccc(C)cc1
- activation [1]: 0.0302% (inactive) and 2.67% (inactive)
- outcome [3]: inactive

SMILES: Cc1ccnc2c1NC(=O)c1cccnc1N2C1CC1
- activation [1]: 5.2% (inactive)
- outcome [3]: inactive

SMILES: C[C@]12C/C(=C/O)C(=O)C[C@@H]1CC[C@@H]1[C@@H]2CC[C@@]2(C)[C@H]1CC[C@]2(C)O
- Potency [4]: 562 nM (active)
- activation [1]: 1.58% (inactive)
- activation [2]: -7.95% (inactive)

SMILES: O=C(CCCN1CCC(O)(c2ccc(Cl)cc2)CC1)c1ccc(F)cc1
- activation [1]: -8.42% (inactive)

SMILES: CCc1nc(N)nc(N)c1-c1ccc(Cl)cc1
- activation [1]: -5.01% (inactive) and -3.58% (inactive)
- outcome [3]: inactive

SMILES: c1ccc2c(c1)Nc1ccccc1S2
- Potency [4]: inactive
- outcome [3]: inactive
- max response [5]: 32.2% and -35%
- outcome [6]: inactive

SMILES: CN(C)CCOC(C)(c1ccccc1)c1ccccn1 (configuration not stated)
- activation [1]: -1.68% (inactive)
- outcome [3]: inactive

SMILES: N[C@@H](Cc1ccc(N(CCCl)CCCl)cc1)C(=O)O
- Potency [9]: 39800 nM (active)
- activation [1]: 0.124% (inactive)
- activation [2]: 7.11% (inactive) and 5.34% (inactive)
- Potency [10]: inactive

SMILES: CC(C)C(=O)Nc1ccc([N+](=O)[O-])c(C(F)(F)F)c1
- Potency [4]: inactive
- activation [1]: -2.87% (inactive) and 6.82% (inactive)

SMILES: CN(C)/N=N/c1nc[nH]c1C(N)=O
- activation [1]: -3.3% (inactive)
- outcome [3]: inactive

SMILES: O=c1oc2ccccc2c(O)c1C(CC(O)c1ccc(-c2ccc(Br)cc2)cc1)c1ccccc1 (configuration not stated)
- activation [1]: -8.03% (inactive)

SMILES: COC1=CC(=O)C[C@@H](C)[C@]12Oc1c(Cl)c(OC)cc(OC)c1C2=O
- activation [1]: 0.423% (inactive)

SMILES: CC1(C)NC(=O)N(c2ccc([N+](=O)[O-])c(C(F)(F)F)c2)C1=O
- activation [1]: 0.399% (inactive)

SMILES: CC1=C(/C=C/C(C)=C/C=C/C(C)=C/C(=O)Nc2ccc(O)cc2)C(C)(C)CCC1
- activation [1]: -5.41% (inactive)
- outcome [3]: inactive

SMILES: Nc1ccncc1
- Potency [4]: inactive
- activation [7]: -4.84% (inactive)
- outcome [8]: inactive
- outcome [3]: inactive
- max response [5]: -23%
- outcome [6]: inactive

SMILES: O=c1[nH]c2ccccc2n1C1CCN(CCCC(c2ccc(F)cc2)c2ccc(F)cc2)CC1
- Potency [4]: inactive
- activation [1]: -1.92% (inactive)
- activation [2]: 4.7% (inactive)
- Potency [10]: inactive

SMILES: CCCCOCCOCCOCc1cc2c(cc1CCC)OCO2
- activation [1]: 1.08% (inactive) and -5.21% (inactive)
- outcome [3]: inactive

SMILES: COc1ccc(Cl)cc1C(=O)NCCc1ccc(S(=O)(=O)NC(=O)NC2CCCCC2)cc1
- activation [1]: 0.916% (inactive)

SMILES: Nc1ccc(O)c(C(=O)O)c1
- activation [1]: -5.01% (inactive) and -0.178% (inactive)
- outcome [3]: inactive

SMILES: CCn1cc(C(=O)O)c(=O)c2ccc(C)nc21
- Potency [4]: inactive
- activation [1]: -0.319% (inactive) and 0.585% (inactive)
- max response [5]: 27.2%
- outcome [6]: inactive

SMILES: CNCC(O)c1ccc(O)cc1 (configuration not stated)
- Potency [4]: inactive
- Potency [9]: inactive
- activation [1]: -1.79% (inactive)
- activation [2]: 9.17% (inactive)
- Potency [10]: inactive
- outcome [3]: inactive
- max response [5]: -16.7%
- outcome [6]: inactive

SMILES: OCCOc1ccccc1
- Potency [4]: inactive
- Potency [9]: inactive
- activation [1]: 0.0237% (inactive) and -6.3% (inactive) and -0.639% (inactive)
- activation [2]: 0.307% (inactive) and -9.57% (inactive) and -3.52% (inactive)
- Potency [10]: inactive
- outcome [3]: inactive
- max response [5]: 16.7% and 12.5% and -5.77%
- outcome [6]: inactive

SMILES: COc1cc2c(c(OC)c1OC)-c1ccc(OC)c(=O)cc1[C@@H](NC(C)=O)CC2
- activation [1]: -2.29% (inactive)
- activation [2]: -3.94% (inactive) and -2.86% (inactive)
- Potency [10]: inactive

SMILES: CN(C)CCC=C1c2ccccc2CCc2ccccc21
- activation [1]: -2.7% (inactive) and 0.944% (inactive)
- activation [2]: -8.68% (inactive)

SMILES: CN(Cc1cnc2nc(N)nc(N)c2n1)c1ccc(C(=O)N[C@@H](CCC(=O)O)C(=O)O)cc1
- activation [1]: -5.02% (inactive)

SMILES: C#C[C@]1(O)CC[C@H]2[C@@H]3CCC4=Cc5oncc5C[C@]4(C)[C@H]3CC[C@@]21C
- activation [1]: -1.05% (inactive)
- outcome [3]: inactive

SMILES: C=C(C)[C@H]1Cc2c(ccc3c2O[C@@H]2COc4cc(OC)c(OC)cc4[C@@H]2C3=O)O1
- activation [1]: -1.33% (inactive)
- activation [2]: -11.8% (inactive)

SMILES: CCOP(=S)(OCC)Oc1cc(C)nc(C(C)C)n1
- Potency [10]: inactive

SMILES: C[C@]12CCC(=O)C(O)=C1CC[C@@H]1[C@@H]2CC[C@]2(C)C(=O)CC[C@@H]12
- Potency [10]: inactive
